# Data from the supplement of paper PMC12669032.
# A number with no mark means an inactive call.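 Rule for the calls: active = AUC reduced over 20% with Padj below 0.05 in at least 2 of 3 replicates; inactive = otherwise.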
# Tests used:
# Experiment in all cases: growth AUC relative to DMSO control (median of replicates) (fraction); higher = more growth (less inhibition), active = hit call of the paper
# Details in all cases: 20 µM; 24 h
# Akkermansia muciniphila = system: Akkermansia muciniphila
# Summary of the method: (§1)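 Starting at OD600 0.05, gut bacterial monocultures in mGAM were grown anaerobically at 37 °C with 20 µM compound (1% DMSO) under pierced gas-permeable seals. OD600 was read every hour for 24 h, and the lowest OD of each curve was set to 0. Area under the growth curve was normalised to the plate median of solvent-only wells, or to row and column medians on the industrial chemical plate, and the median of three biological replicates grown on separate days is given.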
# Bacteroides caccae = system: Bacteroides caccae
# Summary of the method: as §1
# Bacteroides clarus = system: Bacteroides clarus
# Summary of the method: as §1
# Bacteroides dorei = system: Bacteroides dorei
# Summary of the method: as §1
# Bacteroides stercoris = system: Bacteroides stercoris
# Summary of the method: as §1
# [1] = system: Bacteroides thetaiotaomicron
# Summary of the method: as §1
# Bacteroides uniformis = system: Bacteroides uniformis
# Summary of the method: as §1
# [2] = system: Bifidobacterium longum subsp. longum
# Summary of the method: as §1
# Clostridium difficile = system: Clostridium difficile
# Summary of the method: as §1
# Collinsella aerofaciens = system: Collinsella aerofaciens
# Summary of the method: as §1
# Coprococcus comes = system: Coprococcus comes
# Summary of the method: as §1
# Escherichia coli ED1a = system: Escherichia coli ED1a
# Summary of the method: as §1
# Escherichia coli IAI1 = system: Escherichia coli IAI1
# Summary of the method: as §1
# Eubacterium rectale = system: Eubacterium rectale
# Summary of the method: as §1
# [3] = system: Fusobacterium nucleatum subsp. animalis
# Summary of the method: as §1
# Lactobacillus gasseri = system: Lactobacillus gasseri
# Summary of the method: as §1
# Lactobacillus paracasei = system: Lactobacillus paracasei
# Summary of the method: as §1
# Odoribacter splanchnicus = system: Odoribacter splanchnicus
# Summary of the method: as §1
# [4] = system: Parabacteroides distasonis
# Summary of the method: as §1
# Parabacteroides merdae = system: Parabacteroides merdae
# Summary of the method: as §1
Structure (SMILES),growth AUC (Akkermansia muciniphila),growth AUC (Bacteroides caccae),growth AUC (Bacteroides clarus),growth AUC (Bacteroides dorei),growth AUC (Bacteroides stercoris),growth AUC [1],growth AUC (Bacteroides uniformis),growth AUC [2],growth AUC (Clostridium difficile),growth AUC (Collinsella aerofaciens),growth AUC (Coprococcus comes),growth AUC (Escherichia coli ED1a),growth AUC (Escherichia coli IAI1),growth AUC (Eubacterium rectale),growth AUC [3],growth AUC (Lactobacillus gasseri),growth AUC (Lactobacillus paracasei),growth AUC (Odoribacter splanchnicus),growth AUC [4],growth AUC (Parabacteroides merdae)
CCOP(=S)(OCC)Oc1ccc(=O)n(-c2ccccc2)n1,0.918,0.997,0.943,0.977,0.959,0.948,0.949,1.04,0.936,0.99,0.973,0.965,0.97,0.956,0.955,0.928,1.01,0.986,0.922,0.974
N#Cc1c(Cl)c(Cl)c(Cl)c(C#N)c1Cl,0.96,0.984,0.563 (active),0.931,0.566 (active),0.0851 (active),0.218 (active),0.782 (active),0.997,0.864,0.974,0.967,0.96,0.714,0.908,0.558 (active),0.872,0.927,0.682 (active),0.823
CN(C)S(=O)(=O)N(SC(F)(Cl)Cl)c1ccccc1,1.13,1.01,1.03,0.998,1.2,1.01,1.03,0.989,1.01,0.98,1.04,1.03,1.01,1.09,1.06,1.03,1.07,1.04,1.02,0.99
CCCCCCCCCCCCC1=C(OC(C)=O)C(=O)c2ccccc2C1=O,1.04,0.926,0.934,0.969,0.988,0.996,0.987,0.827,0.926,0.0278 (active),0.863,1,0.975,0.889,1.02,0.504 (active),0.894,0.959,0.933,0.878
CCOP(=S)(OCC)SCCS(=O)(=O)CC,1.05,1.02,1,0.977,1.03,0.99,0.986,1.01,1,0.995,1.02,1.05,0.994,1.02,1,0.903,1.01,1.06,1.04,0.991
C=C(C)[C@H]1Cc2c(ccc3c2O[C@@H]2COc4cc(OC)c(OC)cc4[C@@H]2C3=O)O1,1.07,0.985,0.897,0.947,0.735,0.965,0.813,1,1.03,0.987,0.986,1,1.01,0.973,1.06,0.878,0.954,0.917,0.935,0.94
CCN(CC)C(=S)[S-].O.O.O.[Na+],0.862,0.981,1.01,0.978,1.08,0.848,1.01,0.961,1.04,0.925,0.964,0.972,0.976,0.983,1.09,1.01,0.978,1,0.982,0.873
C[C@@H](Oc1ccc(Oc2ccc(C(F)(F)F)cn2)cc1)C(=O)O,1.08,1.04,1.02,1.02,1.05,1.02,0.995,0.985,1.02,0.957,1.03,1,1,1.06,1.06,0.867,1.02,1.03,1.01,1.07
COP(=S)(OC)SCn1nnc2ccccc2c1=O,1.09,0.98,0.977,0.877,0.883,0.969,0.986,0.949,0.931,0.941,0.997,0.957,0.968,1.07,0.916,0.929,0.968,0.902,0.787,0.944
COP(=S)(OC)Oc1ccc([N+](=O)[O-])c(Cl)c1,1.04,0.99,0.973,0.972,0.973,0.993,0.943,1.01,0.961,0.958,0.95,0.97,0.984,1.18,0.975,0.893,0.974,0.876,0.921,0.932
O=[N+]([O-])c1ccc2ccc3cccc4ccc1c2c34,0.948,0.59 (active),0.783 (active),0.851,0.179 (active),0.737 (active),0.877,1.3,0.913,0.983,0.972,0.988,0.99,0.577 (active),0.401 (active),0.99,1.02,0.0656 (active),0.579 (active),0.495 (active)
Cc1cc(Cl)ccc1O[C@H](C)C(=O)O,1.04,0.841,1,0.982,1.15,0.991,0.958,1.01,0.972,0.968,1.01,1,0.98,1.06,1.08,0.873,0.979,1.1,0.961,0.956
Cc1cccc(C)c1N(Cn1cccn1)C(=O)CCl,1.02,0.829,0.997,0.974,1.01,0.987,0.969,1.07,1.01,0.952,0.992,0.976,0.952,1.09,1.1,0.928,0.997,1.06,1.01,0.963
COCC(=O)N(c1c(C)cccc1C)[C@@H](C)C(=O)OC,1.19,0.953,0.968,0.922,1,1.04,0.981,1.04,1.04,0.973,1.04,1.01,1,1.09,1.1,0.893,1.01,0.996,0.796,0.996
Cc1cc(C)c(C2=C(OC(=O)CC(C)(C)C)C3(CCCC3)OC2=O)c(C)c1,1.2,0.977,1,0.988,1.23,1.05,0.958,1.05,0.98,1.02,0.974,1.02,1.03,1.04,1.09,0.918,1.14,0.978,0.772 (active),1.04
CC(C)(C)c1ccc(CSc2cnn(C(C)(C)C)c(=O)c2Cl)cc1,0.971,0.95,0.959,0.991,1.07,0.975,0.986,0.97,0.963,0.999,0.976,1,0.986,0.966,1.05,0.945,1.16,1.07,0.988,0.962

Structure (SMILES),growth AUC (Akkermansia muciniphila),growth AUC (Bacteroides caccae),growth AUC (Bacteroides clarus),growth AUC (Bacteroides dorei),growth AUC (Bacteroides stercoris),growth AUC [1],growth AUC (Bacteroides uniformis),growth AUC [2],growth AUC (Clostridium difficile),growth AUC (Collinsella aerofaciens),growth AUC (Coprococcus comes),growth AUC (Escherichia coli ED1a),growth AUC (Escherichia coli IAI1),growth AUC (Eubacterium rectale),growth AUC [3],growth AUC (Lactobacillus gasseri),growth AUC (Lactobacillus paracasei),growth AUC (Odoribacter splanchnicus),growth AUC [4],growth AUC (Parabacteroides merdae)
CCSC(=O)N(CC)C1CCCCC1,0.936,0.998,0.974,1.02,1.06,1.01,1.01,1.01,1.01,1.09,0.988,0.987,1.03,1.01,1.01,1.2,1,0.975,1.07,1.03
CCCN(CC)CC1COC2(CCC(C(C)(C)C)CC2)O1 (stereo not given),0.871,0.99,0.952,1.07,0.87,1.02,1.04,0.79,0.985,0.981,0.993,1,0.959,0.987,0.899,1.04,0.947,0.978,0.966,0.965
O=C(NC(=O)c1c(F)cccc1F)Nc1ccc(Cl)c(Oc2ncc(C(F)(F)F)cc2Cl)c1,1.14,0.985,1.02,1.1,0.98,1.01,1.02,0.917,1.1,1.08,0.98,0.999,1.01,0.951,1.1,1.16,0.815,1.13,1.02,0.991
COc1cc(OC)nc(NC(=O)NS(=O)(=O)c2ncccc2C(F)(F)F)n1,0.985,1.02,0.977,0.991,0.908,1.02,1.02,1,1.02,0.972,1.02,0.985,0.998,1.09,1.04,1.02,0.986,1.09,1.05,1.04
CCOP(=S)(OCC)SCCS(=O)CC (stereo not given),1.04,1.02,0.979,0.985,1.02,1.02,1.05,1,0.967,1,0.971,0.985,0.98,1.11,1.02,0.941,0.948,1.06,1.01,1
COP(=O)(OC)OC=C(Cl)Cl,1.04,1.05,1.01,0.984,1.17,1.03,1.03,1.04,1.05,1.01,1.03,1.01,1.02,1.04,1.09,0.912,1.04,1.01,1.05,1.01
CCCSP(=S)(OCC)Oc1ccc(Cl)cc1Cl (stereo not given),1.06,0.796,1.05,0.98,1.41,0.961,1.01,1.07,1.05,0.965,1,1.05,1.01,1.04,1.11,1.01,0.984,0.778,0.984,1.01
CCCCCCCCCCCCCN1CC(C)OC(C)C1 (stereo not given),0.931,0.969,1,1.01,1.03,0.993,0.982,0.908,0.923,0.941,0.999,1.01,0.966,0.991,0.964,0.937,1.08,0.984,0.984,0.973
Clc1ccc(C2(Cn3cncn3)CC(Br)CO2)c(Cl)c1 (stereo not given),1.07,0.973,0.982,0.955,0.921,0.961,0.944,0.896,0.978,0.951,0.997,0.989,1,0.806,0.914,0.891,0.987,0.961,0.952,0.924
COCCN(C(=O)CCl)c1c(C)cccc1C,0.91,0.969,0.967,1.02,0.967,0.989,0.973,0.851,1,1.02,0.983,1,0.973,0.854,0.939,1.02,0.831,0.965,0.968,0.985
CC(Oc1ccc(Oc2ccc(C(F)(F)F)cn2)cc1)C(=O)O (stereo not given),1.17,0.992,1.02,0.943,1.04,1.01,0.899,1.05,0.917,0.941,1.01,0.995,0.996,1.12,0.915,0.839,0.969,0.766 (active),0.72,0.993
CC(C)(C)C(O)C(Oc1ccc(-c2ccccc2)cc1)n1cncn1 (mixture of isomers),1.01,0.919,0.874,0.926,1.11,0.938,0.899,0.847,0.924,0.995,1,1.01,1.05,0.964,1.07,0.949,0.958,0.952,0.918,0.976
[CH3][Hg][Cl],0.749,0.912,0.837,0.96,0.903,0.679 (active),0.77 (active),0.868,0.902,1.01,0.816,1.04,1.06,0.872,0.956,0.99,1.04,0.684 (active),0.918,0.892
O=C(NC(=O)c1c(F)cccc1F)Nc1ccc(CO/N=C(\c2ccc(Cl)cc2)C2CC2)cc1,1.02,0.994,0.955,1.01,0.981,0.996,0.983,0.959,0.983,0.963,0.988,1,0.986,0.952,0.997,0.963,0.962,1.01,1.04,0.975
NCCO.O=C(O)c1nc(Cl)ccc1Cl,1.02,1.01,1.04,0.987,1.02,1.04,1,1.04,1,1.02,1.05,1.01,1.01,0.912,1.04,0.979,1.02,1.02,1.02,1.01
Nc1cc(Cl)cc(C(=O)O)c1Cl,1.03,0.975,1.02,1.04,1.06,1,0.958,1.04,1.01,1.06,0.992,1.01,1.04,1.01,0.994,1.13,1.03,1.09,1.01,0.977
